The results in this text go back to the supplement of paper PMC12350171.

Holding throughout (experiment): growth AUC normalised to DMSO control (median) (fraction of control); higher = less growth inhibition, active = hit call of the paper
Common to all, as to conditions: 20 µM

The subject of one experiment is P. vulgatus RND KO. Put shortly: (§1)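 Strains were passaged twice overnight without oxygen, then grown in mGAM in 96-well plates with each approved-drug library compound at 20 μM and 1% DMSO, starting at OD578 0.01. OD578 was read hourly for 24 h inside an anaerobic incubator. Curves were truncated at entry into stationary phase, and the trapezoidal-rule area under the curve was normalised to same-plate vehicle wells. The value is the median across three biological replicates.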

Another experiment has as its system P. vulgatus WT. Put shortly: as §1
The test system of experiment [1] is S. enterica typhimurium WT. Put shortly: as §1
Experiment [2] deals with S. enterica typhimurium tolC KO. The method, boiled down:
as §1

Where a name gives a salt, the structure may show the parent alone. Values without a mark were called inactive.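 The calls were made as follows: active = normalised median growth AUC below 0.1 of DMSO control; inactive = AUC 0.1 or higher.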
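Also: active when median AUC fell below 0.1.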

In the case of `CCCC(=O)N1CCCN(c2nc(N)c3cc(OC)c(OC)cc3n2)CC1` [Bunazosin hydrochloride], the “growth AUC normalised to DMSO control” value with P. vulgatus RND KO was 1.01; in the experiment on P. vulgatus WT it was 1.01; in experiment [1], 1; in experiment [2], 0.994.

Regarding `CN1CC(=O)N2[C@H](c3ccc4c(c3)OCO4)c3[nH]c4ccccc4c3C[C@@H]2C1=O` [Tadalafil], the “growth AUC normalised to DMSO control” value was 0.919 with P. vulgatus RND KO, 0.845 in the experiment with P. vulgatus WT, 0.996 in experiment [1] and 0.981 in experiment [2].

Consider `COc1ccnc(C[S+]([O-])c2nc3cc(OC(F)F)ccc3[nH]2)c1OC` (configuration not stated) [Pantoprazole sodium], for which the “growth AUC normalised to DMSO control” value in the experiment with P. vulgatus RND KO was 0.991; in the experiment with P. vulgatus WT, 0.998; in experiment [1], 1.01; in experiment [2], 0.937.

`Cc1ccccc1C(=O)Nc1ccc(C(=O)N2CCCC(O)c3cc(Cl)ccc32)c(C)c1` (configuration not stated) [Tolvaptan]: the “growth AUC normalised to DMSO control” value with P. vulgatus RND KO was 0.919; in the experiment with P. vulgatus WT, 0.928; in experiment [1], 0.993; in experiment [2], 0.94.

Take `CCCCCCNC(=O)n1cc(F)c(=O)[nH]c1=O` [Carmofur]: the “growth AUC normalised to DMSO control” value with P. vulgatus RND KO is 0.0803 (active); in the experiment on P. vulgatus WT, 0.0792 (active); in experiment [1], 0.806; in experiment [2] it was 0.717.

In the case of `O=C1OC(CN2CCOCC2)CN1/N=C/c1ccc([N+](=O)[O-])o1` (configuration not stated) [Furaltadone hydrochloride], the “growth AUC normalised to DMSO control” value in the experiment on P. vulgatus RND KO is 0.0255 (active); in the experiment on P. vulgatus WT, 0.0192 (active); in experiment [1], 0.878; in experiment [2] it was 0.856.

With `N#Cc1cc(NC(=O)C(=O)O)c(Cl)c(NC(=O)C(=O)O)c1` [Lodoxamide], the “growth AUC normalised to DMSO control” value was 1 with P. vulgatus RND KO, 1.04 in the experiment with P. vulgatus WT, 1 in experiment [1] and 1.01 in experiment [2].

In the case of `CCCSS/C(CCO)=C(/C)N(C=O)Cc1cnc(C)nc1N` [Prosultiamine], the “growth AUC normalised to DMSO control” value was 1.09 with P. vulgatus RND KO, 1.06 with P. vulgatus WT, 0.997 in experiment [1] and 1.02 in experiment [2].

In the case of `CCC[C@@H]1C[C@@H](C(=O)N[C@@H]([C@H]2O[C@H](SC)[C@H](OP(=O)(O)O)[C@@H](O)[C@H]2O)[C@H](C)Cl)N(C)C1` [Clindamycin Phosphate], the “growth AUC normalised to DMSO control” value with P. vulgatus RND KO was 0.844; in the experiment with P. vulgatus WT, 0.895; in experiment [1], 1; in experiment [2] it was 0.961.

On to `CNCc1cc(-c2ccccc2F)n(S(=O)(=O)c2cccnc2)c1` [Vonoprazan], for which the “growth AUC normalised to DMSO control” value was 1.02 in the experiment on P. vulgatus RND KO, 1.04 in the experiment with P. vulgatus WT, 1 in experiment [1] and 0.995 in experiment [2].

Consider `CCN[C@@H]1C[C@H](N)[C@@H](O[C@H]2OC(CN)=CC[C@H]2N)[C@H](O)[C@H]1O[C@H]1OC[C@](C)(O)[C@H](NC)[C@H]1O` [Netilmicin sulfate], for which the “growth AUC normalised to DMSO control” value is 1.02 in the experiment with P. vulgatus RND KO, 1.04 with P. vulgatus WT, 0.996 in experiment [1] and 0.932 in experiment [2].

Consider `CO[C@@H]1[C@@H](OC(N)=O)[C@@H](O)[C@H](Oc2ccc3c(O)c(NC(=O)c4ccc(O)c(CC=C(C)C)c4)c(=O)oc3c2C)OC1(C)C` [Novobiocin sodium salt], for which the “growth AUC normalised to DMSO control” value is 0.0285 (active) in the experiment on P. vulgatus RND KO, 0.021 (active) with P. vulgatus WT, 0.999 in experiment [1] and 0.0104 (active) in experiment [2].

In the case of `CCOC(=O)O[C@]1(C(=O)OCCl)CC[C@H]2[C@@H]3CCC4=CC(=O)C=C[C@]4(C)[C@H]3[C@@H](O)C[C@@]21C` [Loteprednol etabonate], the “growth AUC normalised to DMSO control” value with P. vulgatus RND KO is 0.853; with P. vulgatus WT it was 0.862; in experiment [1], 1.01; in experiment [2] it was 0.953.

Take `CCOC(=O)CC(=O)N1CCSC1COc1ccccc1OC` (configuration not stated) [Moguisteine]: the “growth AUC normalised to DMSO control” value was 0.965 in the experiment with P. vulgatus RND KO, 0.965 with P. vulgatus WT, 1.01 in experiment [1] and 0.986 in experiment [2].

Take `NS(=O)(=O)c1cc(C(=O)NN2C[C@@H]3[C@H]4CC[C@H](C4)[C@@H]3C2)ccc1Cl` [Tripamide]: the “growth AUC normalised to DMSO control” value is 1.02 in the experiment with P. vulgatus RND KO, 1.07 in the experiment on P. vulgatus WT, 0.999 in experiment [1] and 0.975 in experiment [2].

For `CCN1CCN(c2cc3c(cc2F)c(=O)c(C(=O)O)cn3C2CC2)CC1` [Enrofloxacin], the “growth AUC normalised to DMSO control” value with P. vulgatus RND KO was 0.0121 (active); in the experiment with P. vulgatus WT it was 0.0049 (active); in experiment [1], 0.00541 (active); in experiment [2] it was 0.00221 (active).

Consider `OCC(CO)N[C@H]1C[C@](O)(CO)[C@@H](O)[C@H](O)[C@H]1O` [Voglibose], for which the “growth AUC normalised to DMSO control” value in the experiment on P. vulgatus RND KO is 1.04; with P. vulgatus WT, 1.02; in experiment [1] it was 0.977; in experiment [2], 1.02.

In the case of `OCCN1CCN(CC/C=C2/c3ccccc3Sc3ccc(C(F)(F)F)cc32)CC1` [Flupentixol dihydrochloride cis-(Z)], the “growth AUC normalised to DMSO control” value in the experiment with P. vulgatus RND KO is 0.946; with P. vulgatus WT, 0.997; in experiment [1], 1.01; in experiment [2] it was 0.828.

Turning to `Nc1cc(C(Cl)=C(Cl)Cl)c(S(N)(=O)=O)cc1S(N)(=O)=O` [Clorsulon], the “growth AUC normalised to DMSO control” value with P. vulgatus RND KO is 1.02; in the experiment on P. vulgatus WT, 0.998; in experiment [1] it was 1; in experiment [2], 0.999.

As to `CC(C)(C)NC(=O)[C@@H]1CN(Cc2cccnc2)CCN1C[C@@H](O)C[C@@H](Cc1ccccc1)C(=O)N[C@H]1c2ccccc2C[C@H]1O` [Indinavir sulfate], the “growth AUC normalised to DMSO control” value in the experiment on P. vulgatus RND KO is 1; in the experiment on P. vulgatus WT it was 0.984; in experiment [1] it was 0.997; in experiment [2] it was 0.994.

In the case of `CC(C(=O)O)c1ccc(CC2CCCC2=O)cc1` (configuration not stated) [Loxoprofen], the “growth AUC normalised to DMSO control” value (with P. vulgatus RND KO; with P. vulgatus WT; in experiment [1]; in experiment [2]) was 1.01 throughout.

For the compound `O=C(NCCCN1CCOCC1)c1ccc(Cl)cc1` [Eprobemide], the “growth AUC normalised to DMSO control” value was 1.04 with P. vulgatus RND KO, 1.03 in the experiment on P. vulgatus WT, 1.01 in experiment [1] and 1 in experiment [2].

Regarding `COc1cc(C(=O)NC2CCCNC2)cc(OC)c1OC` (configuration not stated) [Troxipide], the “growth AUC normalised to DMSO control” value with P. vulgatus RND KO is 1.07; in the experiment on P. vulgatus WT, 1.1; in experiment [1], 0.998; in experiment [2], 0.995.

For the compound `CC(=O)Nc1ccccc1` [Acetanilide], the “growth AUC normalised to DMSO control” value with P. vulgatus RND KO was 0.993; with P. vulgatus WT it was 1; in experiment [1] it was 0.997; in experiment [2], 1.01.

Regarding `CC[C@H]1OC(=O)C[C@@H](O)[C@H](C)[C@@H](O[C@@H]2O[C@H](C)[C@@H](O[C@H]3C[C@@](C)(O)[C@@H](O)[C@H](C)O3)[C@H](N(C)C)[C@H]2O)[C@@H](CC=O)C[C@@H](C)C(=O)/C=C/C(C)=C/[C@@H]1CO[C@@H]1O[C@H](C)[C@@H](O)[C@@H](OC)[C@H]1OC` [Tylosin], the “growth AUC normalised to DMSO control” value was 0.015 (active) in the experiment with P. vulgatus RND KO, 0.0123 (active) in the experiment with P. vulgatus WT, 0.997 in experiment [1] and 0.721 in experiment [2].

For the compound `C[C@@H]1CCO[C@H]2Cn3cc(C(=O)NCc4ccc(F)cc4F)c(=O)c(O)c3C(=O)N12` [Dolutegravir], the “growth AUC normalised to DMSO control” value in the experiment on P. vulgatus RND KO is 0.0521 (active); in the experiment on P. vulgatus WT, 0.049 (active); in experiment [1], 1; in experiment [2], 0.907.

Consider `NC(=O)[C@@H]1CCCN1C(=O)[C@H](Cc1c[nH]cn1)NC(=O)[C@@H]1CCC(=O)N1` [Thyrotropin-Releasing Hormone], for which the “growth AUC normalised to DMSO control” value with P. vulgatus RND KO is 1.05; with P. vulgatus WT it was 1.04; in experiment [1], 0.996; in experiment [2], 1.01.

`CC(/C=C1\SC(=S)N(CC(=O)O)C1=O)=C\c1ccccc1` [Epalrestat]: the “growth AUC normalised to DMSO control” value in the experiment with P. vulgatus RND KO was 1.01; with P. vulgatus WT it was 1.05; in experiment [1], 1.01; in experiment [2] it was 0.921.

For `Cc1ccc(=O)n(-c2ccccc2)c1` [Pirfenidone], the “growth AUC normalised to DMSO control” value in the experiment on P. vulgatus RND KO was 0.932; with P. vulgatus WT, 0.875; in experiment [1] it was 1; in experiment [2], 1.

For the compound `CC(C)=CCC1C(=O)N(c2ccccc2)N(c2ccccc2)C1=O` [Feprazone], the “growth AUC normalised to DMSO control” value in the experiment with P. vulgatus RND KO is 1.04; in the experiment with P. vulgatus WT it was 1.09; in experiment [1] it was 1; in experiment [2], 0.983.

With `O=C(O)c1cc(=O)c2ccccc2o1` [Chromocarb], the “growth AUC normalised to DMSO control” value was 0.981 in the experiment on P. vulgatus RND KO, 1 in the experiment on P. vulgatus WT, 0.998 in experiment [1] and 1 in experiment [2].

Regarding `CC(=O)Nc1ccc(CC(=O)O)cc1` [Actarit], the “growth AUC normalised to DMSO control” value in the experiment with P. vulgatus RND KO was 0.953; with P. vulgatus WT it was 1.01; in experiment [1], 1; in experiment [2] it was 0.991.

Regarding `C/C(O)=C(\C#N)C(=O)Nc1ccc(C(F)(F)F)cc1` [Teriflunomide], the “growth AUC normalised to DMSO control” value in the experiment with P. vulgatus RND KO was 0.969; in the experiment on P. vulgatus WT, 0.982; in experiment [1], 1; in experiment [2], 0.88.
